Laboratory results as given in PubChem BioAssay (EPA / NIEHS).
Active and inactive are the calls of the source. How the source made its calls: active means hit-call score of the fitted dose curve at least 0.9, where 1 is the maximum; inactive means score below 0.9.

Key:
[1] = ATG_CRE_CIS: Attagene CIS-FACTORIAL HepG2 Assay for human cAMP Responsive Element (CRE) binding protein 3 (AID 2282926); conditions: HepG2 CRE cis-reporter, Attagene multiplexed mRNA; actives raise or lower the signal
Procedure, shortened: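 We dosed HepG2 cells bearing multiple cis-promoter reporter units for 24 h and measured reporter mRNA by RT-PCR with capillary electrophoresis detection. Bidirectional concentration-response fitting used DMSO as negative control.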

[2] = biological target: CCAAT/enhancer-binding protein beta (Homo sapiens) (UniProt P17676); assay: ATG_C_EBP_CIS: Attagene CIS-FACTORIAL HepG2 Assay for human CCAAT/Enhancer Binding Protein (C/EBP) beta (AID 2282927); conditions: HepG2 Attagene cis-factorial transcription factor reporter; actives raise or lower the signal
Procedure, shortened: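 RT-PCR/capillary electrophoresis fluorescence of reporter mRNA, 24 h post-dose, in HepG2 cells carrying transfected cis-promoter reporter units. Bidirectional curve fitting against DMSO baseline captures gain or loss of signal.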

[3] = ATG_CMV_CIS: Attagene CIS-FACTORIAL HepG2 Assay for human CMV (Internal Marker) (AID 2282928); conditions: HepG2 CMV promoter reporter, transcription factor profiling; actives raise or lower the signal;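 further: endpoint acts as a background internal control marker rather than a target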
Procedure, shortened: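 Endogenous transcription factor activity read in HepG2 via transfected cis-promoter reporter units. After 24 h dosing, reporter mRNA measured by RT-PCR/capillary electrophoresis; gain or loss of signal fit relative to DMSO.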

[4] = ATG_DR4_LXR_CIS: Attagene CIS-FACTORIAL HepG2 Assay for human Liver X Receptor (LXR), DR4 submotif (AID 2282929); conditions: HepG2 Attagene DR4 cis-reporter, mRNA transcription; actives raise or lower the signal
Procedure, shortened: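 Endogenous factor activity at a DR4 cis-element is read as reporter mRNA in transiently transfected HepG2 cells. Exposure lasts 24 h; transcripts are amplified, fluorescently labelled and sized by capillary electrophoresis, with DMSO as baseline.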

[5] = biological target: Aryl hydrocarbon receptor (Homo sapiens) (UniProt P35869); assay: ATG_Ahr_CIS: Attagene CIS-FACTORIAL HepG2 Assay for human Aryl Hydrocarbon Receptor (Ahr) (AID 2282930); conditions: HepG2 AhR cis-factorial reporter transcription; actives raise or lower the signal
Procedure, shortened: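 HepG2 cells transiently transfected with cis-element-driven multiplexed reporter transcription units; endogenous transcription factor activity measured as reporter mRNA 24 h after dosing. RT-PCR, 6-FAM labelling, HpaI digestion, capillary electrophoresis; bidirectional fitting versus DMSO baseline.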

[6] = ATG_AP_1_CIS: Attagene CIS-FACTORIAL HepG2 Assay for human Activator Protein 1 (AP-1) (AID 2282931); conditions: HepG2 Attagene cis-factorial AP-1 reporter mRNA; actives raise or lower the signal
Procedure, shortened: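 Fluorescence of labelled PCR fragments separated by capillary electrophoresis gives reporter mRNA levels. HepG2 with transfected cis-regulated reporter units, 24 h exposure; DMSO serves as baseline for bidirectional curve fits.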

[7] = ATG_AP_2_CIS: Attagene CIS-FACTORIAL HepG2 Assay for human Activator Protein 2 (AP-2) (AID 2282932); conditions: HepG2 AP-2 cis-reporter, Attagene transcription factor profiling; actives raise or lower the signal
Procedure, shortened: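 Bidirectional curve fitting against DMSO was applied to reporter mRNA signals from HepG2 cells 24 h after dosing. Cis-promoter reporter units, transiently transfected, were read by RT-PCR plus capillary electrophoresis.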

[8] = ATG_BRE_CIS: Attagene CIS-FACTORIAL HepG2 Assay for human Bone Morphogenetic Protein (BMP) Response Element (BRE) (AID 2282933); conditions: HepG2 BMP response element reporter, Attagene transcription factor profiling; actives raise or lower the signal
Procedure, shortened: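 HepG2 cells transiently transfected with CIS reporter units (endogenous TF activity, BMP response element), dosed 24 h. Reporter mRNA quantified by RT-PCR, fluorescent labelling and capillary electrophoresis; bidirectional fit vs DMSO baseline.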

[9] = biological target: Retinoic acid receptor alpha (Homo sapiens) (UniProt P10276); assay: ATG_DR5_RAR_CIS: Attagene CIS-FACTORIAL HepG2 Assay for human Retinoic Acid Receptor Alpha (RARE), DR5 submotif (AID 2282934); conditions: HepG2 Attagene cis-factorial RARE DR5 reporter, mRNA; actives raise or lower the signal;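 on AC50: reporter responds to endogenous RAR alpha beta and gamma in HepG2 not RARA alone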
Procedure, shortened: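 HepG2 cells transiently transfected with multiplexed reporter units under cis (DR5 RARE) promoters, so endogenous transcription factor activity is measured. After 24 h compound exposure, reporter mRNA is quantified by RT-PCR with fluorescent labelling and capillary electrophoresis; bidirectional fitting versus DMSO.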

[10] = biological target: Transcription factor E2F1 (Homo sapiens) (UniProt Q01094); assay: ATG_E2F_CIS: Attagene CIS-FACTORIAL HepG2 Assay for human E2F Transcription Factor 1 (AID 2282935); conditions: HepG2 Attagene cis-reporter, E2F reporter RNA transcripts; actives raise or lower the signal
Procedure, shortened: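 Multiplexed cis-reporter assay: HepG2, transient transfection, 24 h dosing, mRNA quantitation by labeled RT-PCR and CE.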

CCAAT/enhancer-binding protein beta (Homo sapiens), sequence (P17676 whole entry, looked up): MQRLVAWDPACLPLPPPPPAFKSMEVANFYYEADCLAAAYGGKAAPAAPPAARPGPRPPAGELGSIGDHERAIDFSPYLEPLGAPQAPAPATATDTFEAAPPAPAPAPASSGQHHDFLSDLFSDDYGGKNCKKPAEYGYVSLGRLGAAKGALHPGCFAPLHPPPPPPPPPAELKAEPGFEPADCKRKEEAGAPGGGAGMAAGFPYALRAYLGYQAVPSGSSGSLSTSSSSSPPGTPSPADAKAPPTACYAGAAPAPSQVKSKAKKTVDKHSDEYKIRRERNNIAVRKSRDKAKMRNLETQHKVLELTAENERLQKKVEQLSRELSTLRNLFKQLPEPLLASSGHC
Transcription factor E2F1 (Homo sapiens), sequence (Q01094 whole entry, looked up): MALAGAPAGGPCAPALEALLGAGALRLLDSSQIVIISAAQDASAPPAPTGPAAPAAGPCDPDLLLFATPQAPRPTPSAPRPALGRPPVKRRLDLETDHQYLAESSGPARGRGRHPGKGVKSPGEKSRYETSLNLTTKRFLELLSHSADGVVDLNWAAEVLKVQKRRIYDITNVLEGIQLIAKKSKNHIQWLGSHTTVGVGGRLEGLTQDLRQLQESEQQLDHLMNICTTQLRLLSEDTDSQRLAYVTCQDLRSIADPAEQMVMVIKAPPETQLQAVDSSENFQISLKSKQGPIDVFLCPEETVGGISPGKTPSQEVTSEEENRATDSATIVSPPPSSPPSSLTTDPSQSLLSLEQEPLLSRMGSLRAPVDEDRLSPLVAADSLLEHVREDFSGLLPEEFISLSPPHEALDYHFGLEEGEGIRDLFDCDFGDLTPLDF
Retinoic acid receptor alpha (Homo sapiens), sequence (P10276 whole entry, looked up): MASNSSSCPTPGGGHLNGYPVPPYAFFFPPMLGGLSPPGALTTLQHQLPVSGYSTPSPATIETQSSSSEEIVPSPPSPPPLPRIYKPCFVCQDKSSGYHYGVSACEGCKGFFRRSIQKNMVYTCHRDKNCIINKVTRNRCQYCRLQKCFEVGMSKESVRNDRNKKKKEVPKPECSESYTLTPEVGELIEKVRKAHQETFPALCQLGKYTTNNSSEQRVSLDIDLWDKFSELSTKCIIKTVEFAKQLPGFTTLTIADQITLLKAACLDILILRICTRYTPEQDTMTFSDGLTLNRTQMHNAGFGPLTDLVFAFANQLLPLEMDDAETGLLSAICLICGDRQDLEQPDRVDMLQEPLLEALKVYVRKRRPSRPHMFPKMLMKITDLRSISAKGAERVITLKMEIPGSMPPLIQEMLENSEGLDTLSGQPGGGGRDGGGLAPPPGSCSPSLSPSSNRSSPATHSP
Aryl hydrocarbon receptor (Homo sapiens), sequence (P35869 whole entry, looked up): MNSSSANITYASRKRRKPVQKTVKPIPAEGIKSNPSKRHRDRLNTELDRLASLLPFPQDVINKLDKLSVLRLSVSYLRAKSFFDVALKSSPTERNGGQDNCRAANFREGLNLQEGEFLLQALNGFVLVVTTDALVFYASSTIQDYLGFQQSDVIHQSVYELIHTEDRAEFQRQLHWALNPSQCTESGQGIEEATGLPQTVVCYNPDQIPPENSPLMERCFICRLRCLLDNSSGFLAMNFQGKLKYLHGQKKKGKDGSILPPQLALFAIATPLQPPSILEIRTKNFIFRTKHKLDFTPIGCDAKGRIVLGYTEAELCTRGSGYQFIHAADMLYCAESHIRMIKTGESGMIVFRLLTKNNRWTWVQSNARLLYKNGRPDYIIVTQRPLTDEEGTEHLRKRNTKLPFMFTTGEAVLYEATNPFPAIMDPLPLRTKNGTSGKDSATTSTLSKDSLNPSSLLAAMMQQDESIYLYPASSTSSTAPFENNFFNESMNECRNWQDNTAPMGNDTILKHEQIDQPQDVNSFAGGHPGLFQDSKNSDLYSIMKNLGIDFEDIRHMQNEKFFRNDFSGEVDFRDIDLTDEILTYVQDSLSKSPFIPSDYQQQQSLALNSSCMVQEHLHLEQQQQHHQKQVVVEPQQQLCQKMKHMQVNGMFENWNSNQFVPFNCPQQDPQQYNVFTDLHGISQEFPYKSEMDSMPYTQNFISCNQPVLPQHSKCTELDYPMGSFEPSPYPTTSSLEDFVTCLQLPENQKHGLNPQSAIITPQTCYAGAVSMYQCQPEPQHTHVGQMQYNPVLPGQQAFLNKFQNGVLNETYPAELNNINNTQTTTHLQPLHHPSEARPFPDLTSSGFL

| Compound | outcome [1] | outcome [2] | outcome [3] | outcome [4] | outcome [5] | outcome [6] | outcome [7] | outcome [8] | outcome [9] | outcome [10] | AC50 [1] | AC50 [2] | AC50 [3] | AC50 [5] | AC50 [6] | AC50 [8] | AC50 [4] | AC50 [9] | AC50 [7] |
| --- | --- | --- | --- | --- | --- | --- | --- | --- | --- | --- | --- | --- | --- | --- | --- | --- | --- | --- | --- |
| ClC(Cl)c1ccccc1 | inactive | inactive | inactive | inactive | inactive | inactive | inactive | inactive | inactive | inactive |  |  |  |  |  |  |  |  |  |
| OCC(F)(F)OC(F)(F)C(F)(F)OC(F)(F)C(F)(F)OC(F)(F)CO |  | inactive | inactive | inactive | inactive | inactive | inactive | inactive | inactive | inactive | 35.5 µM (active) |  |  |  |  |  |  |  |  |
| N#Cc1c(-c2ccc(Cl)cc2)[nH]c(C(F)(F)F)c1Br |  |  |  | inactive |  |  | inactive |  | inactive | inactive | 0.019 µM (active) | 0.0342 µM (active) | 3.01 µM (active) | 0.0823 µM (active) | 0.0823 µM (active) | 8.08 µM (active) |  |  |  |
| CC(Cl)CN(C)C (stereo not given) | inactive | inactive | inactive | inactive | inactive | inactive | inactive | inactive | inactive | inactive |  |  |  |  |  |  |  |  |  |
| O=C(O)C(F)(F)OC(F)(F)C(F)(F)OC(F)(F)F | inactive | inactive | inactive | inactive | inactive | inactive | inactive | inactive | inactive | inactive |  |  |  |  |  |  |  |  |  |
| C=CC(=O)OCC(F)(F)C(F)F | inactive | inactive |  |  | inactive | inactive | inactive | inactive | inactive | inactive |  |  | 150 µM (active) |  |  |  | 67 µM (active) |  |  |
| Cc1ccc2c(c1N)C(=O)c1ccccc1C2=O | inactive | inactive | inactive | inactive |  |  | inactive | inactive | inactive | inactive |  |  |  | 4.15 µM (active) | 150 µM (active) |  |  |  |  |
| CC(C)Nc1ccc(Nc2ccccc2)cc1 | inactive | inactive |  |  | inactive |  | inactive | inactive | inactive | inactive |  |  | 60 µM (active) |  | 60 µM (active) |  | 32.4 µM (active) |  |  |
| CCCCN(CC)C(=O)SCCC | inactive | inactive | inactive | inactive | inactive | inactive | inactive | inactive | inactive | inactive |  |  |  |  |  |  |  |  |  |
| Clc1ccc(Oc2ccccc2)cc1 | inactive | inactive | inactive | inactive | inactive | inactive | inactive | inactive | inactive | inactive |  |  |  |  |  |  |  |  |  |
| CCCCCCCc1ccc(O)cc1 | inactive | inactive | inactive | inactive | inactive | inactive | inactive | inactive | inactive | inactive |  |  |  |  |  |  |  |  |  |
| Nc1ccc(Sc2ccc(N)cc2)cc1 | inactive | inactive | inactive | inactive |  | inactive | inactive | inactive | inactive | inactive |  |  |  | 19.4 µM (active) |  |  |  |  |  |
| FC(F)(F)c1ccc(Cl)cc1 | inactive | inactive | inactive | inactive | inactive | inactive | inactive | inactive | inactive | inactive |  |  |  |  |  |  |  |  |  |
| CCCCOCC1CO1 (stereo not given) | inactive | inactive | inactive | inactive | inactive | inactive | inactive | inactive | inactive | inactive |  |  |  |  |  |  |  |  |  |
| OCC(F)(F)OC(F)(F)C(F)(F)OC(F)(F)CO | inactive | inactive | inactive | inactive | inactive | inactive | inactive | inactive | inactive | inactive |  |  |  |  |  |  |  |  |  |
| CCOP(=S)(OCC)SCn1nnc2ccccc2c1=O | inactive | inactive | inactive |  | inactive | inactive | inactive |  | inactive | inactive |  |  |  |  |  | 173 µM (active) | 64.7 µM (active) |  |  |
| COP(=O)(O)OC | inactive | inactive | inactive | inactive | inactive | inactive | inactive | inactive | inactive | inactive |  |  |  |  |  |  |  |  |  |
| ClC(Cl)=C(c1ccc(Cl)cc1)c1ccccc1Cl | inactive | inactive |  |  |  |  | inactive | inactive |  | inactive |  |  | 36.5 µM (active) | 27.2 µM (active) | 57.5 µM (active) |  | 27.3 µM (active) | 27 µM (active) |  |
| Cc1cc(C)c(C(=O)P(=O)(c2ccccc2)c2ccccc2)c(C)c1 | inactive | inactive | inactive |  | inactive | inactive |  | inactive | inactive | inactive |  |  |  |  |  |  | 11.5 µM (active) |  | 59.3 µM (active) |
| O=S1(=O)OCC2C(CO1)C1(Cl)C(Cl)=C(Cl)C2(Cl)C1(Cl)Cl (stereo not given) |  | inactive | inactive |  |  | inactive | inactive | inactive |  | inactive | 171 µM (active) |  |  | 2.9 µM (active) |  |  | 8.33 µM (active) | 171 µM (active) |  |
| Nc1ccc2ccccc2c1 | inactive | inactive | inactive | inactive |  | inactive | inactive | inactive | inactive | inactive |  |  |  | 7.38 µM (active) |  |  |  |  |  |
| NNC(N)=S | inactive | inactive | inactive | inactive | inactive | inactive | inactive | inactive | inactive | inactive |  |  |  |  |  |  |  |  |  |
| CCOP(=S)(S)OCC | inactive | inactive | inactive | inactive | inactive | inactive | inactive | inactive | inactive | inactive |  |  |  |  |  |  |  |  |  |
| N#Cc1ccc(O)cc1 | inactive | inactive | inactive | inactive | inactive | inactive | inactive | inactive | inactive | inactive |  |  |  |  |  |  |  |  |  |
